# High-throughput results deposited in PubChem BioAssay by Broad Institute.
# This is one part of a sample in which hits are shown more often than they occur.
# Tg IFNy HTS = T. gondii growth inhibition under IFN-gamma | Toxoplasma gondii growth in IFN-gamma-treated host cells; hits give low values | activity change, negative = inhibition, % (concentration not given with the values) | actives 3.8% (n = 69,000); in the data active = activity change below about -70%, passing the limit was not always enough;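 note: host cells are HeLa cells infected with Toxoplasma gondii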
# Numbers without * were called inactive; ! = not active in a repeat.
SMILES,Tg IFNy HTS
CCOc1c2ccccc2nc2ccccc12,-123*
Cc1cccc2c(CC(C)NC(=O)CN3C(=O)NC4C3N(C)C(=O)N4C)c[nH]c12 (centres undefined),20
Cc1ccc(C2(O)CCN(C(=O)c3cnc(C(C)C)[nH]c3=O)CC2)nc1,1
CC(c1ccccc1-n1cccn1)N1Cc2ncccc2C1=O (centres undefined),-15
CC(C)CN1C(=O)CCc2cc(NS(=O)(=O)c3ccc(F)c(F)c3)ccc21,-64
Cc1cccc(-c2noc(-c3c(O)c4ccccc4[nH]c3=O)n2)c1,-31
Cc1ccccc1CC(=O)Nc1ccc(-c2nc(Cn3cccn3)c(C)o2)cc1,32
CCN(CC)S(=O)(=O)c1ccc2oc3ccc(S(=O)(=O)N(CC)CC)cc3c2c1,-8
CC(C)NC(=O)N1C[C@@H]2N(c3ncccn3)CCC[C@@]2(C(=O)NCC2CC2)C1,-3
CC(C)Nc1ccc2c(c1)C1(CCOCC1)C(=O)N2c1ccsc1,-2
C[C@@H]1CCCCO[C@H](CN(C)Cc2ccc(Cl)c(Cl)c2)[C@@H](C)CN([C@H](C)CO)C(=O)c2cc(NS(=O)(=O)c3cccs3)ccc2O1,106
O=C(c1cccs1)N1CCC2OCCN(c3cccnc3)C2CC1 (centres undefined),2
Cc1noc([C@H]2C[C@@H]3CCN(C(=O)N(C)C)C[C@@H]3O2)n1,129
CNC(=O)[C@@H]1C[C@@H](N)CN1C(=O)c1ccc2scnc2c1,3
Cc1ccc(N2CCCC2=O)cc1S(=O)(=O)Nc1ccc(N2CCCC2=O)cc1,-91*
CCOC(=O)c1cc(NC(=O)c2ccc(F)c(Cl)c2)ccc1Oc1cncc(Cl)c1,-90*
COc1cccc(-c2nc(C)c(-c3ccc(SCc4ccc(Cl)cc4Cl)nn3)s2)c1,2
CCCCCCCC(=O)Nc1nnc(Sc2ccnc3cc(Cl)ccc23)s1,-94*
O=C(c1ccccc1Br)N1CCc2c([nH]c3ccccc23)C1c1ccc(F)cc1 (centres undefined),47
CC(=O)O[C@@]12CO[C@@H]1C[C@H](O)[C@@]1(C)C(=O)[C@H](O)C3=C(C)[C@@H](OC(=O)[C@H](O)[C@@H](NC(=O)OC(C)(C)C)c4ccccc4)C[C@@](O)([C@@H](OC(=O)c4ccccc4)[C@H]21)C3(C)C,-72*!
O=C(NCc1ccccc1-n1ccnc1)[C@H]1Cc2ccccc2CN1,5
OCC1(Cc2cccc(C(F)(F)F)c2)CCN(c2ccc3ccccc3n2)CC1,0
Cc1ccc(CN2CCC(CNC(=O)Cn3c4ccccc4c4cnn(C)c(=O)c43)C2)cc1 (centres undefined),21
C=C[C@@]1(C)CC(=O)[C@@]2(O)[C@](C)(O1)[C@@H](O)[C@@H](O)C1C(C)(C)CC[C@H](O)[C@@]12C (some centres undefined),21
COc1ccc(-c2nc3c(s2)CN(S(=O)(=O)c2cc(OC)ccc2OC)CC3)cc1,-120*
SMILES,Tg IFNy HTS
CCOc1ccc(NC(=O)C(=O)NCCc2sc(-c3ccc(F)cc3)nc2C)cc1,-4
C#Cc1cccc(Nc2ncnc3cc(OC)c(OCCCCCCC(=O)NO)cc23)c1,-80*
O=C1C[C@H]2CC[C@@H](CN1)N2C(=O)c1cc(COc2cccc(F)c2)[nH]n1,0
CCCCCCCCc1ccc(-c2ccc(C(=O)O)cc2)cc1,23
Cc1cc(=O)oc2cc(CN3CCC(OCc4cccnc4)CC3)ccc12,2
O=C(c1ccc(Cl)cc1)N1CCN(S(=O)(=O)c2cc3c4c(c2)CCC(=O)N4CCC3)CC1,-64
CC(C)c1nc(CCN(C)C(=O)CN2CCCN(C)CC2)no1,2
COCCN1C(=O)CCc2cc(NS(=O)(=O)c3ccc(C(F)(F)F)cc3)ccc21,1
COCc1nc2c(o1)CN(Cc1cccnc1OC)C2,-26
Cc1nccn1-c1ccccc1CNC(=O)c1cc(C(C)C)nn1C,-2
CS(=O)(=O)N1CCOC2C(COCc3nccs3)CCC21 (centres undefined),-10
O=C(c1ccc(-c2cccnc2)nc1)N1CCC(Oc2cccnc2)CC1,-8
Brc1ccc2c(c1)C1C=CCC1C(C1CC=CCC1)N2 (centres undefined),27
CNC(=O)[C@@H]1CC2CN(S(=O)(=O)c3ccc(C)c(F)c3)CC2N1C (some centres undefined),-93*
CNC(=O)Cc1ccc(-c2ccc(C(C)OC)cc2)cc1 (centres undefined),142
COc1cc2c(Oc3ccc(NC(=O)C4(C(=O)Nc5ccc(F)cc5)CC4)cc3F)ccnc2cc1OCCCN1CCOCC1,-68
Cc1ccc(Nc2ncnc3c2CCN(C(=O)CN(C)C)CC3)cc1,4
Cc1cc(NC(=O)N2CCC3(CC2)CC(=O)c2ccccc2O3)ccc1Br,-75*
CN1C(=O)CC(C(=O)N2CC(c3cccnc3)C2)c2ccccc21 (centres undefined),9
O=C1c2ccccc2C(=O)N1CCCn1nnc(-c2ccc(F)cc2)n1,-9
COc1ccc(-c2nc3c(s2)CN(S(=O)(=O)c2c(C)cc(C)cc2C)CC3)cc1,5
CCc1ccccc1NC(=O)c1nnn(Cc2nc(-c3cc(Br)ccc3OC)oc2C)c1C,55
Cc1ccc(C)c(NC(=O)c2ccc(-c3nc(CN4CCN(c5ccccc5)CC4)c(C)o3)cc2)c1,-40
Cc1ccc(Nc2nc(C(=O)Nc3cccc(F)c3)nc3ccccc23)cc1,-28
Cc1nc(-c2cccc(F)c2)sc1CCNC(=O)c1ccc(C(C)(C)C)cc1,-43
SMILES,Tg IFNy HTS
Cc1ccc(C)c(NC(=O)Cn2cnc3cc(C)c(C)cc32)c1,-67
Cc1ccc(S(=O)(=O)Nc2cncc(C(=O)Nc3ccc(F)cc3)c2)c(C)c1,8
CCN1c2cc(C)ccc2-n2cccc2C12CCN(S(=O)(=O)c1ccc(OC)cc1)CC2,-91*
Cc1cc(N2CCCN(Cc3ccc(Cn4cccn4)cc3)CC2)ccn1,-9
CC(C)n1ccc(-c2cc(C(=O)N3CCC(C(N)=O)CC3)c3ccccn23)n1,9
CCOCCCNC(=O)Cn1ncc2c(N3CCCCC3)ncnc21,63
Cc1nc(-c2cccs2)sc1-c1ccnn1C(=O)NC(C)C,98
COc1cc(NS(C)(=O)=O)ccc1Cc1c2ccccc2nc2ccccc12,-83*
CN(C)Cc1cnc2n1CCN(Cc1cccs1)CC2,18
CCn1cc(CN2CCN(C(=O)c3ccnc(N4CCOCC4)c3)CC2)c(C)n1,14
N#Cc1cc2c(ccc3ccccc32)oc1=N,142
CC(C)(C)C1CCc2onc(C(=O)NCC(C)(C)N3CCCCC3)c2C1 (centres undefined),-15
O=C(NCC1COc2ccccc2O1)Nc1csc2ccccc12 (centres undefined),-90*
C[C@H]1CN([C@@H](C)CO)C(=O)c2cc(C#Cc3ccccc3)cnc2O[C@H]1CN(C)C(=O)c1ccccc1,-14
CC1CCc2[nH]nc(C(=O)N3CC(c4ccncc4)C3)c2C1 (centres undefined),1
Cn1cc(C(=O)O)c(=O)c2ccccc21,-6
Cc1cc(C(=O)N2CCC3(CN(C)C(=O)O3)C2)cc2sc(N)nc12 (centres undefined),82
Cc1ncc(CN2CCSCC2)c(CO)c1O,-76*
Cc1nn(C)cc1-c1ccnc(NCc2nc3c(s2)CCCC3)n1,-35
COc1cccc(-c2nc(Cn3c(=O)c4c(C)cc(C)nc4n(-c4ccccc4)c3=O)c(C)o2)c1OC,0
O=c1[nH]c(=O)n([C@H]2C[C@H](O)[C@@H](CO)O2)cc1I,21
CC(C)N=c1cc2n(-c3ccc(Cl)cc3)c3ccccc3nc-2cc1Nc1ccc(Cl)cc1,-71*!
CCC(C)C(=O)N1CCc2cc(-c3cn4cc(C)ccc4n3)ccc21 (centres undefined),39
O=C(OCc1ccccc1)c1ccccc1,5
COCc1cc(CNC(=O)c2cn(-c3ccccc3)nn2)[nH]n1,17
COc1cccc(-n2cc(CN(C)Cc3cc(F)ccc3F)cn2)c1,11
CCOc1ccccc1C(=O)Nc1ccc(-c2nc(Cn3nc(C)c(C)c3C)c(C)o2)cc1,1
Cc1oc(-c2ccc(C(=O)NCCC(C)C)cc2)nc1CN1CCc2ccccc21,64
CCC(=O)N1C[C@@H]2OCCN(Cc3cnn(C)c3)[C@H]2C1,3
